# Results from PubChem BioAssay (NCATS).
# Results filed as inconclusive are left out. Unmarked numbers belong to inactive results. The source made the active and inactive calls. Calls come from the whole dose curve; as a rule, active = well fitted curve in the direction sought with a large enough effect; inconclusive = small, poorly fitted or top-dose-only effect, or another doubt; inactive = no such curve, though single readings can be large; an effect the other way counts as inactive or inconclusive.
# What was measured:
# [1] = test system: SKOV3; assay: Primary qHTS to identify gynecologic anti-cancer compounds using libraries of approved drugs and bioactive compounds (AID 1345084); conditions: Gynecologic cancer cell panel viability, ATPlite luminescence, 48 h; series mostly up to 57.5 µM; note: nearly all actives have a fitted effect of over 55% in size
# In short: (§1)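 ATP-based viability (ATPlite), 1,000 cells/well, 16 h pre-incubation, 48 h compound at 37 C, 5% CO2, 15 min RT before read.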
# [2] = test system: PA-1; assay: as above; conditions: Gynecologic cancer cell panel viability, ATPlite luminescence, 48 h; series mostly up to 57.5 µM
# In short: as §1
# [3] = test system: Tov112D; assay: as above; conditions: Gynecologic cancer cell panel viability, ATPlite luminescence, 48 h; series mostly up to 57.5 µM
# In short: as §1
# [4] = qHTS assay to identify inhibitors of the type 1 interferon - major histocompatibility complex class I in skeletal muscle: Counter screen cell viability and HiBit confirmation (AID 1347412); conditions: iHSKM muscle cells + IFN-b, HiBiT or CellTiter-Glo, 24 h; for Potency: HiBiT; for activity change, negative = inhibition: Viability, at 45.9 µM (top of the series); for all read-outs here: nearly all actives have a fitted effect of over 60% in size
# In short: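 Luminescence read-out: Nano-Glo HiBiT lytic signal from C-terminally HiBiT-tagged HLA-B in CRISPR-edited human myoblasts, plus CellTiter Glo ATP as viability counter screen. IFN-beta 4.0 ng/ml; 24 hrs treatment at 37 C, 5% CO2.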
# [5] = test system: Tov-21-G; assay: Primary qHTS to identify gynecologic anti-cancer compounds using libraries of approved drugs and bioactive compounds (AID 1345084); conditions: Gynecologic cancer cell panel viability, ATPlite luminescence, 48 h; series mostly up to 57.5 µM; note: nearly all actives have a fitted effect of over 55% in size
# In short: as §1
# % is set by controls: 0 for no effect and ±100 for the full control effect; potency is the fitted concentration of half-maximal effect.
compound,measurement,setting,value
COc1cc2nc(N3CCC(N4CCCCC4)CC3)nc(NC3CCCCCC3)c2cc1OC,Potency,[1],22400 nM (active)
Cc1nc(Nc2n[nH]c3c2CN(C(=O)NC(CN(C)C)c2ccccc2)C3(C)C)c2sccc2n1 (stereo unspecified),Potency,[2],316 nM (active)
same,Potency,[3],6310 nM (active)
CN(C)C/C=C/C(=O)Nc1cccc(C(=O)Nc2cccc(Nc3ncc(Cl)c(-c4c[nH]c5ccccc45)n3)c2)c1,Potency,[2],2820 nM (active)
same,Potency,[3],1260 nM (active)
same,Potency,[4],1110 nM (active)
same,"activity change, negative = inhibition",[4],0.891%
COc1ccc(F)cc1-c1cc(NC(=O)[C@@H]2CCCNC2)ncc1Cl,Potency,[2],355 nM (active)
same,Potency,[3],708 nM (active)
COc1cc(O)cc(/C=C/c2ccc(O[C@@H]3O[C@H](CO)[C@@H](O)[C@H](O)[C@H]3O)cc2)c1,Potency,[2],inactive
same,Potency,[3],inactive
Cc1ccc([N+](=O)[O-])cc1S(=O)(=O)N(C)/N=C/c1cnc2ccc(Br)cn12,Potency,[2],199 nM (active)
same,Potency,[3],355 nM (active)
same,Potency,[4],49.7 nM (active)
same,"activity change, negative = inhibition",[4],-5.21%
CC(C)[C@@H](CS(=O)(=O)C(C)C)N1C(=O)[C@@](C)(CC(=O)O)C[C@H](c2cccc(Cl)c2)[C@H]1c1ccc(Cl)cc1,Potency,[2],4470 nM (active)
same,Potency,[3],inactive
COc1cc(OC)c(/C=C/S(=O)(=O)Cc2ccc(OC)c(NCC(=O)O)c2)c(OC)c1,Potency,[2],224 nM (active)
same,Potency,[3],316 nM (active)
O=C(Nc1c(-c2cccs2)nc2ccccn12)c1ccc(Cl)cc1,Potency,[2],inactive
same,Potency,[3],inactive
c1cc(Nc2cc(C3CC3)[nH]n2)nc(Nc2ccc3nc[nH]c3c2)n1,Potency,[2],3980 nM (active)
same,Potency,[3],1120 nM (active)
same,Potency,[4],1400 nM (active)
same,"activity change, negative = inhibition",[4],24.1%
CC[C@H](CO)Nc1nc(NCc2ccc(-c3ccccn3)cc2)c2ncn(C(C)C)c2n1,Potency,[2],1000 nM (active)
same,Potency,[3],1780 nM (active)
C/C(=C\C=C\C(C)C1CCC2(C)C3CCC4C(C)(C)C(=O)CCC45CC35CCC12C)C(=O)O (stereo unspecified),Potency,[1],inactive
same,Potency,[5],inactive
same,Potency,[3],inactive
CCCCC1CCN(CCCC(=O)c2ccccc2C)CC1,Potency,[1],inactive
same,Potency,[5],inactive
CNC(C)C(=O)NC(C(=O)N1CCCC1c1nc(C(=O)c2ccc(F)cc2)cs1)C1CCCCC1 (stereo unspecified),Potency,[2],inactive
same,Potency,[3],inactive
COc1cc2c(cc1OC)[C@@H]1[C@H](O)[C@@H](OC)C=C3CCN(C2)[C@H]31,Potency,[1],inactive
C[C@@H]1C[C@@H]2O[C@H]2/C=C\C=C\C(=O)Cc2c(Cl)c(O)cc(O)c2C(=O)O1,Potency,[2],10000 nM (active)
same,Potency,[3],inactive
CC(C)(C)Nc1nc2cc(Cl)c(Cl)cc2nc1S(C)(=O)=O,Potency,[1],20000 nM (active)
same,Potency,[5],28200 nM (active)
CN(C)c1nc(NC2CCC(NCCc3ccc(Br)cc3OC(F)(F)F)CC2)nc2ccccc12 (stereo unspecified),Potency,[1],14100 nM (active)
O=C1NC(=O)C(c2cn3c4c(cccc24)CCC3)C1c1c[nH]c2ccccc12 (stereo unspecified),Potency,[2],3160 nM (active)
same,Potency,[3],5010 nM (active)
COc1cc(C(=O)NC2CCN(C)CC2)c(F)cc1Nc1ncc2c(n1)N(C1CCCC1)CC(F)(F)C(=O)N2C,Potency,[2],158 nM (active)
same,"activity change, negative = inhibition",[4],-23.9%
CC(C)c1c2cc(-c3ccnc(NC4CCC(NC5CCOCC5)CC4)n3)ccc2nn1C (stereo unspecified),Potency,[2],355 nM (active)
same,Potency,[3],398 nM (active)
same,Potency,[4],249 nM (active)
same,"activity change, negative = inhibition",[4],-6.54%
NC(=O)c1cccc2cn(-c3ccc(C4CCCNC4)cc3)nc12 (stereo unspecified),Potency,[1],inactive
same,Potency,[5],inactive
CCn1c(=O)c(-c2ccn[nH]2)cc2c(C)nc(N)nc21,Potency,[1],10000 nM (active)
NCc1ccc(Nc2ncc(F)c(Nc3ccccc3)n2)cc1,Potency,[2],12600 nM (active)
same,Potency,[3],inactive
C/C=C/C=C/C(O)=C1\C(O)=C(C)C(=O)[C@@]2(C)OC(=O)[C@@](C)(NC(=O)/C=C/C(=O)O)[C@@H]12,Potency,[1],inactive
same,Potency,[5],inactive
same,Potency,[3],inactive
Cc1cc(Nc2cc(N3CCN(C)CC3)nc(/C=C/c3ccccc3)n2)n[nH]1,Potency,[2],2510 nM (active)
same,Potency,[4],11100 nM (active)
CS(=O)(=O)N1CCC(NC(=O)c2[nH]ncc2NC(=O)c2c(Cl)cccc2Cl)CC1,Potency,[2],3980 nM (active)
same,Potency,[3],8910 nM (active)
same,Potency,[4],1980 nM (active)
same,"activity change, negative = inhibition",[4],12.3%
Cc1ccc(NC(=O)c2ccc(CN3CC[C@H](N(C)C)C3)c(C(F)(F)F)c2)cc1Nc1nccc(-c2cncnc2)n1,Potency,[1],inactive
same,Potency,[5],inactive
same,Potency,[3],inactive
CC1=CC(=O)CC(C)(C)[C@@]1(O)CC[C@@H](C)O[C@@H]1O[C@H](CO)[C@@H](O)[C@H](O)[C@H]1O,Potency,[1],inactive
same,Potency,[5],inactive
same,Potency,[3],inactive
Cc1cccc2c1NC(=O)C2(c1ccc(O)cc1)c1ccc(O)cc1,Potency,[1],inactive
CN(C)CCCCC(=O)Nc1ccc(NC(=S)NC(=O)c2ccc(C(C)(C)C)cc2)cc1,Potency,[2],15800 nM (active)
same,Potency,[3],inactive
CO[C@H]1/C=C/[C@@](C)(O)/C=C/C(=O)O[C@H](C)[C@@H](C)CC/C=C/1C,Potency,[1],12600 nM (active)
same,Potency,[5],10000 nM (active)
CC(=O)N1CCN(Cc2ccc([C@H](C)Nc3nccc(N4C(=O)OC[C@@H]4C(C)C)n3)cc2)CC1,Potency,[1],inactive
same,Potency,[5],inactive
same,Potency,[3],inactive
CC(=O)O[C@@H]1C[C@H](O)[C@@]23CO[C@H](O)[C@]1(C)C2C[C@@H](O)[C@]1(C)C3C(=O)[C@H](OC(C)=O)[C@@]2(C)[C@H](c3ccoc3)C[C@H]3O[C@]321 (stereo partly specified),Potency,[2],562 nM (active)
same,Potency,[3],316 nM (active)
Cc1c(CN2CCN(C(=O)C(C)O)CC2)sc2c(N3CCOCC3)nc(-c3cnc(N)nc3)nc12 (stereo unspecified),Potency,[1],1000 nM (active)
same,Potency,[5],2240 nM (active)
Cc1cc(-c2cc(O)ccc2Cl)cc2nnc(Nc3ccc(OCCN4CCCC4)cc3)nc12,Potency,[1],28200 nM (active)
CC(=O)NC1=NN(C(C)=O)C(C)(c2ccccc2)S1 (stereo unspecified),Potency,[2],3980 nM (active)
same,Potency,[3],3160 nM (active)
CCOC(=O)C(CCc1ccccc1)NC(C)C(=O)N1C(=O)N(C)CC1C(=O)O (stereo unspecified),Potency,[1],inactive
same,Potency,[5],inactive
same,Potency,[3],inactive
O=C1CCC=CC1(O)C(=O)OCc1ccccc1O[C@@H]1O[C@H](CO)[C@@H](O)[C@H](O)[C@H]1O (stereo partly specified),Potency,[1],inactive
same,Potency,[5],inactive
same,Potency,[3],inactive
COc1cc2c(cc1O)CC[C@H]1[C@@H]2CC[C@]2(C)[C@H](O)CC[C@@H]12,Potency,[1],3160 nM (active)
same,Potency,[3],1000 nM (active)
CC1(C)CC[C@]2(C(=O)O)CC[C@]3(C)C(=CCC4[C@@]5(C)CC[C@H](O[C@@H]6O[C@H](C(=O)O)[C@@H](O[C@@H]7OC[C@@H](O)[C@H](O)[C@H]7O)[C@H](O)[C@H]6O)C(C)(C)C5CC[C@]43C)C2C1O (stereo partly specified),Potency,[1],inactive
same,Potency,[5],inactive
same,Potency,[3],inactive
C[C@@H]1CC[C@]2(C(=O)O[C@@H]3O[C@H](CO)[C@@H](O)[C@H](O)[C@H]3O)CC[C@]3(C)C(=CCC4[C@@]5(C)C[C@@H](O)[C@H](O)[C@](C)(C(=O)O)C5CC[C@]43C)[C@@H]2[C@]1(C)O (stereo partly specified),Potency,[1],inactive
same,Potency,[5],inactive
same,Potency,[3],inactive
CC1(C)CCC[C@@]2(C)C1[C@H](OC(=O)/C=C/C=C/C(=O)O)C=C1COC(=O)[C@@]12O (stereo partly specified),Potency,[1],inactive
same,Potency,[5],inactive
same,Potency,[3],inactive
COc1cc2oc(-c3ccc(O)cc3O)cc2c(OC)c1CC=C(C)C,Potency,[1],inactive
same,Potency,[5],inactive
same,Potency,[3],inactive
CC1=C(CO)C(=O)O[C@@H]([C@@H](C)[C@H]2CC[C@H]3[C@@H]4C[C@H]5O[C@]56[C@@H](O)C=CC(=O)[C@]6(C)[C@H]4CC[C@]23C)C1,Potency,[1],8910 nM (active)
same,Potency,[5],7080 nM (active)
same,Potency,[3],10000 nM (active)
same,Potency,[4],883 nM (active)
Cc1nc(NC(=O)N2CCCC2C(N)=O)sc1-c1csc(C(C)(C)C)n1 (stereo unspecified),Potency,[1],3160 nM (active)
same,Potency,[5],inactive
same,Potency,[3],inactive
Cc1cc2c(F)c(Oc3ncnn4cc(OCC(C)O)c(C)c34)ccc2[nH]1 (stereo unspecified),Potency,[1],inactive
same,Potency,[5],inactive
same,Potency,[3],inactive
C=C1CCC2C(C)(C)CCC[C@]2(C)[C@H]1C/C=C(\CO)C(=O)C(=O)O (stereo partly specified),Potency,[1],inactive
same,Potency,[5],inactive
same,Potency,[3],inactive
